# In PubChem BioAssay (Tox21):
# Results filed as inconclusive are left out. A number with no mark means an inactive call. The call rests on the fitted dose curve; in most records, active means well fitted activation curve with a large enough effect in the repeat runs; inconclusive means weak or mixed curves; inactive means flat fitted curve, though single readings scatter.
# Test: Caspase-3/7 induction in HepG2 cells by small molecules, qHTS assay (AID 1346978); further: nearly all actives have a fitted effect of over 15% in size
# Settings: HepG2 caspase-3/7 activation, Caspase-Glo luminescence, 17 h; series mostly up to 92.4 µM; caspase activation: at the top concentration
# Description: National Center for Advancing Translational Sciences [NCATS] NIH Chemical Genomics Center [NCGC] U.S. Environmental Protection Agency [EPA] National Institutes of Environmental Health Sciences [NIEHS] National Toxicology Program [NTP] Assay overview: Apoptosis is a process of programmed cell death and plays a central role in the development of multicellular organisms. It is a highly regulated process and induces cell death by activating caspases, which are the members of cysteine aspartic acid-specific protease (caspase) family. Caspases involved in apoptosis are classified by their mechanism of action as initiator caspases (caspase-2, -8, -9 and -10) and executioner caspases (caspase-3, -6, and -7). Inhibition of apoptosis results in number of cancers, autoimmune diseases, inflammatory diseases and viral infection. To identify small molecule compounds that induce apoptosis, a homogeneous, luminescent Caspase-Glo 3/7 assay was used. Wild type HepG2 cells were used to screen Tox21 libraries for identifying caspase-3/7 activity inducers.
# Assay Protocol Summary: HepG2 cells were dispensed at 2,000 per well in 5uL of culture medium into white solid bottom 1536-well plates (Corning Life Sciences, Corning, NY) using a Multidrop Combi (Thermo Scientific, Waltham, MA) dispenser. The assay plates were incubated at 37 C and 5% CO2 for 5hr, and then 23nL of compounds dissolved in DMSO and positive control were transferred using a Pintool station (Wako, San Diego, CA). The assay plates were incubated at 37C and 5% CO2 for 17hr. For caspase-3/7 activity read, 4uL of Caspase-Glo 3/7 reagent (Promega Corporation, Madison, WI) was added to each well of the assay plates using Flying Reagent Dispenser (FRD, Aurora Discovery, San Diego, CA) and incubated the assay plates at room temperature for 30min. The luminescence signal was quantified using a ViewLux plate reader (Perkin Elmer, Shelton, CT).
# On the % scale 0 is the no-effect control and ±100 the full control effect.
row,SMILES,caspase activation
1,CC1(C)Oc2ccc(C#N)cc2[C@@H](N2CCCC2=O)[C@@H]1O,5.09% [at 42.5 µM]
2,O=C(Cn1ccnc1[N+](=O)[O-])NCc1ccccc1,0.779% [at 42.5 µM]
3,O=[N+]([O-])c1c(Cl)cc(Cl)cc1Cl,6.43%
4,CC1(C)[C@H]2CC[C@](C)(C2)[C@H]1O,0.106%
5,CC(O)CC(C)O (stereo not given),-0.319%
6,CC1(C)Cc2cccc(N)c2O1,0.367%
7,CCOC(=O)CC1(C)OCC(C)O1 (stereo not given),1.24%
8,C[C@@H](O)C(=O)O,0.257%
9,CC(C)=CCC/C(C)=C/COC=O,-0.0921%
10,CC/C(C)=N\O[Si](C)(O/N=C(\C)CC)O/N=C(\C)CC,1.86%
11,C#CCN[C@@H]1CCc2ccccc21,0.0455% [at 42.5 µM]
12,O=C1CCCCO1,0.215%
13,CC(C)(C)NC[C@H](O)COc1cccc2c1CCCC2=O,0.625% [at 42.5 µM]
14,O=NN(CCCl)C(=O)NC1CCCCC1,0.286% [at 42.5 µM]
15,NCc1ccc(S(N)(=O)=O)cc1,-1.37% [at 42.5 µM]
16,Cc1ncc([N+](=O)[O-])n1CC(C)O (stereo not given),0.968% [at 42.5 µM]
17,O=C(Cl)c1ccccc1[N+](=O)[O-],1.1%
18,C=C(C)c1cccc(C(C)(C)N=C=O)c1,0.113%
19,C[Si]1(C)O[Si](C)(C)O[Si](C)(C)O[Si](C)(C)O[Si](C)(C)O1,-0.752%
20,CC(=O)CCC1=C(C)CCCC1(C)C,0.413%

row,SMILES,caspase activation
1,CCO[Si](CC)(OCC)OCC,-1.34%
2,CC(C)Nc1ccccc1,2.64%
3,Cc1ccnc(N)c1,-2.22%
4,CCCCSCCCC,0.794%
5,CN(C)CC/C=C1/c2ccccc2COc2ccc(CC(=O)O)cc21,1.25% [at 42.5 µM]
6,COC(=O)c1cc(Cl)cc(Cl)c1,0.266%
7,Cc1ccc(N)cc1S(=O)(=O)O,-0.346%
8,CC(C)OC(=O)OCOP(=O)(CO[C@H](C)Cn1cnc2c(N)ncnc21)OCOC(=O)OC(C)C,-0.841% [at 42.5 µM]
9,CCCCCCCCCOC(=O)c1ccccc1C(=O)OCCCCCCCCC,0.333%
10,CC(C)NC(=O)c1ccc(C=O)cc1,-0.791% [at 42.5 µM]
11,N[C@@H](Cc1ccc(O)cc1)C(=O)O,-1.72% [at 8.39 µM]
12,Cc1c(N)cccc1Cl,0.0555%
13,O=C1NC(c2ccccc2)(c2ccccc2)C(=O)N1COP(=O)(O)O,-0.198% [at 42.5 µM]
14,O=C(O)CONC(=O)c1ccccc1,-0.532%
15,O=Cc1ccccc1Cl,2.24%
16,CC(=O)O[C@H]1C[C@@H]2CC[C@@]1(C)C2(C)C,-1.19%
17,CN(C)CCCO[C@@H]1[C@H]2OC(C)(C)O[C@H]2O[C@@H]1C(O)CO (stereo not given in full),-0.389% [at 42.5 µM]
18,O=C(CCCCC(=O)Nc1c(I)cc(I)c(C(=O)O)c1I)Nc1c(I)cc(I)c(C(=O)O)c1I,-0.161% [at 42.5 µM]
19,CC(C)OC(=O)CCC(=O)OC(C)C,2.99%
20,C=Cc1ccc(C(C)(C)C)cc1,1.73%
